Measurements: publication doi:10.1101/2024.03.05.583629

These sequences were tested against pT7_6His-AlfaTag-HOXD13 (human, UniProt P35453 263-343) (assay: PADIT-seq). Settings: dsDNA, one strand shown.
Chain of pT7_6His-AlfaTag-HOXD13 (P35453 263-343): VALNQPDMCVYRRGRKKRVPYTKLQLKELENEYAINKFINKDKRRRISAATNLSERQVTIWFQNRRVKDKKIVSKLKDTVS

Sequence	binding signal [log2FC]
CTCGAGGATATCAAGATCTGGCCTCGGCATTTTATGCGGAACCTCTAGCTAGCCGACTCACTATAGGGATAATCGCCCTGAGCAAAGACC	2.23 ± 0.0779
CTCGAGGATATCAAGATCTGGCCTCGGCATGGTAAAAGGAACCTCTAGCTAGCCGACTCACTATAGGGATAATCGCCCTGAGCAAAGACC	1.03 ± 0.0704
CTCGAGGATATCAAGATCTGGCCTCGGCCTTTTAGTCGGAACCTCTAGCTAGCCGACTCACTATAGGGATAATCGCCCTGAGCAAAGACC	-0.369 ± 0.0988
CTCGAGGATATCAAGATCTGGCCTCGGCGTTTTACCTGGAACCTCTAGCTAGCCGACTCACTATAGGGATAATCGCCCTGAGCAAAGACC	-0.352 ± 0.118
CTCGAGGATATCAAGATCTGGCCTCGGCGCGTTAGCGGGAACCTCTAGCTAGCCGACTCACTATAGGGATAATCGCCCTGAGCAAAGACC	-0.986 ± 0.133
CTCGAGGATATCAAGATCTGGCCTCGGCATTATAAAAGGAACCTCTAGCTAGCCGACTCACTATAGGGATAATCGCCCTGAGCAAAGACC	2.37 ± 0.0729
CTCGAGGATATCAAGATCTGGCCTCGGCCGCCCATTTGGAACCTCTAGCTAGCCGACTCACTATAGGGATAATCGCCCTGAGCAAAGACC	-0.832 ± 0.113
CTCGAGGATATCAAGATCTGGCCTCGGCCGCCCAGCAGGAACCTCTAGCTAGCCGACTCACTATAGGGATAATCGCCCTGAGCAAAGACC	-0.927 ± 0.127
CTCGAGGATATCAAGATCTGGCCTCGGCGTTTTATAGGGAACCTCTAGCTAGCCGACTCACTATAGGGATAATCGCCCTGAGCAAAGACC	3.33 ± 0.0804
CTCGAGGATATCAAGATCTGGCCTCGGCTTTTTAGCTGGAACCTCTAGCTAGCCGACTCACTATAGGGATAATCGCCCTGAGCAAAGACC	-0.298 ± 0.114
CTCGAGGATATCAAGATCTGGCCTCGGCCTTTTACTAGGAACCTCTAGCTAGCCGACTCACTATAGGGATAATCGCCCTGAGCAAAGACC	3.01 ± 0.0725
CTCGAGGATATCAAGATCTGGCCTCGGCATTTTATGTGGAACCTCTAGCTAGCCGACTCACTATAGGGATAATCGCCCTGAGCAAAGACC	2.99 ± 0.0772
CTCGAGGATATCAAGATCTGGCCTCGGCGTTTTACGCGGAACCTCTAGCTAGCCGACTCACTATAGGGATAATCGCCCTGAGCAAAGACC	2.22 ± 0.0821
CTCGAGGATATCAAGATCTGGCCTCGGCGGCATAAAAGGAACCTCTAGCTAGCCGACTCACTATAGGGATAATCGCCCTGAGCAAAGACC	0.675 ± 0.0684
CTCGAGGATATCAAGATCTGGCCTCGGCCATATAAAAGGAACCTCTAGCTAGCCGACTCACTATAGGGATAATCGCCCTGAGCAAAGACC	2.76 ± 0.0974
CTCGAGGATATCAAGATCTGGCCTCGGCGTTTTACTGGGAACCTCTAGCTAGCCGACTCACTATAGGGATAATCGCCCTGAGCAAAGACC	2.76 ± 0.0911
CTCGAGGATATCAAGATCTGGCCTCGGCCGCTATCGCGGAACCTCTAGCTAGCCGACTCACTATAGGGATAATCGCCCTGAGCAAAGACC	-0.806 ± 0.119
CTCGAGGATATCAAGATCTGGCCTCGGCCGGTTAAAAGGAACCTCTAGCTAGCCGACTCACTATAGGGATAATCGCCCTGAGCAAAGACC	0.716 ± 0.0773
